Reference: PubChem BioAssay AID504406 (Broad Institute, 2011)
About 190 (0.059%) of roughly 320,000 compounds were called active. For the sample, actives were picked, then their nearest neighbours and some compounds at random. Values without a mark were called inactive. Rule as the data show it: active = inhibition above about 10% (passing the limit was not always enough); inconclusive = no clear call, values can overlap the other calls.

Biological target: UDP-galactopyranose mutase (Mycobacterium tuberculosis (strain ATCC 25618 / H37Rv)) (UniProt P9WIQ1)
Sequence (P9WIQ1 whole entry, looked up): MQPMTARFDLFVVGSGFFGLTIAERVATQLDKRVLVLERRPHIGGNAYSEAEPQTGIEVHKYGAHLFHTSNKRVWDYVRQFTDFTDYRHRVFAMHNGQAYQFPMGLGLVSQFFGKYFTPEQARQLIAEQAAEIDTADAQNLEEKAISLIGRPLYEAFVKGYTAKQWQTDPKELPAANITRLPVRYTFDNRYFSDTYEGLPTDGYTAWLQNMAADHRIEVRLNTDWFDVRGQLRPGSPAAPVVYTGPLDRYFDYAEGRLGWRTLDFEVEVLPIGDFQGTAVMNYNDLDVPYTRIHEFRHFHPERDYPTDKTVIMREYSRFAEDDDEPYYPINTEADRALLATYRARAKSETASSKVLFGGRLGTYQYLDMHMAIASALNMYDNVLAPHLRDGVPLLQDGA
Experiment: blockers of Mtb UDP-galactopyranose mutase – biochemical, fluorescence polarization, single point, primary screen (AID 504406)
Conditions: purified UGM, fluorescence polarization probe displacement; at 10 µM; hits give high values

Row | Structure (SMILES) | inhibition
1 | COC(=O)C[n+]1cccc2ccccc21 | 13.9% (active)
2 | CC(C)(C)C1CCC(C(=O)NCC(c2cccs2)N2CCOCC2)CC1 (stereo unspecified) | 0.328%
3 | O=c1c2ccccc2cnn1Cc1n[nH]c(=S)n1-c1ccccc1F | -0.397%
4 | CC(OC(=O)c1ccc2noc(-c3ccccc3)c2c1)C(N)=O (stereo unspecified) | 1.01%
5 | Oc1ccc(-c2onc3ccc(Cl)cc23)cc1 | -1.19%
6 | COCCN(C(=O)C(C)C)c1nnc(-c2ccc(C(C)(C)C)cc2)s1 | 2.82%
7 | O=C1CCc2cc(S(=O)(=O)Nc3ccc(C(F)(F)F)cc3)cc3c2N1CC3 | -0.849%
8 | COc1cccc(CNC(=O)CCC2CCCN(C(=O)c3ccoc3C)C2)c1 (stereo unspecified) | -0.384%
9 | CC(C)(C)CN1CCNC(=O)C1CC(=O)NC1Cc2ccccc2C1 (stereo unspecified) | -0.537%
10 | CC(C)C[C@@H](COc1ccccc1)N1CCN(CC(C)C)CCC1=O | 1.36%
11 | Cc1cccc(N(CC(=O)Nc2ccc(-c3nc4ccc(C)cc4s3)cc2)S(C)(=O)=O)c1 | -2.81%
12 | C/C=C/c1ccc(OCC(O)CN2CCCCCCC2)c(OC)c1 (stereo unspecified) | -2.18%
13 | COc1ccc(OC)c(CCNC(=O)CCn2ccc3cc(S(=O)(=O)N4CCCC4)ccc32)c1 | -0.0435%
14 | CC(=O)c1nn(-c2cccc(Br)c2)cc1C(=O)c1cccc2ccccc12 | 2.24%
15 | COc1cc(OC)cc(/C(N)=N/O)c1 | 1.41%
16 | Nc1nc(NC(=O)/C=C/c2ccc(F)cc2)nn1-c1ccccc1 | -1.05%
17 | CSCCC(NS(=O)(=O)c1ccc2c(c1)oc(=O)n2C)C(=O)NCc1ccccc1 (stereo unspecified) | 7.62%
18 | COc1ccc(-c2cc(C(=O)N3CCN(c4ccc(F)cc4)CC3)no2)cc1 | 0.979%
19 | CCN1CC=C2C(C#N)=C(N)C(C#N)(C#N)[C@H](c3ccoc3)[C@H]2C1 | 13.1% (active)
20 | CCOC(=O)C1(CCOc2ccccc2)CCN(Cc2ccc(C#CCCO)cc2)CC1 | -2.01%
21 | COC(=O)c1ccc(NC(=O)CSc2nncn2-c2cccnc2)cc1 | -3.9%
22 | COc1ccc([N+](=O)[O-])cc1N(CC(=O)Nc1ccccc1C(=O)N1CCOCC1)S(C)(=O)=O | -1.48%
23 | COCCNc1nc2nonc2nc1N(C)Cc1ccc(C)cc1 | 0.32%

Row | Structure (SMILES) | inhibition
24 | CCOC(=O)N1CCC(Nc2c(NCCCN3CCN(CC)CC3)c(=O)c2=O)CC1 | -1.72%
25 | Cc1ccc(NC(=O)c2ccn(C(=O)Nc3ccccc3)n2)c(C)c1 | 0.808%
26 | COc1cccc(NC(=O)CN(C)CC(=O)c2c(N)n(Cc3ccccc3)c(=O)n(C)c2=O)c1 | 3.19%
27 | N#Cc1c(N)nc2c3c(sc(=N)c2c1N)NC(=O)CC3c1ccccc1Cl (stereo unspecified) | 2.45%
28 | Nc1ccc2nc3c(=O)[nH]c(=S)[nH]c3nc2c1 | 15.2% (active)
29 | O=C(CN1C(=O)COc2ccc(Cl)cc21)N1CCOCC1 | -2.04%
30 | CC(=O)Nc1ccc(S(=O)(=O)NC(C)C(=O)OCCOc2ccc(F)cc2)cc1 (stereo unspecified) | -1.41%
31 | Cc1cc(C(C)(C)C)cc(S(=O)(=O)Nc2ccc(C(=O)O)cc2)c1C | 20% (active)
32 | CCOC(=O)C1(Cc2cccc(OC)c2)CCCN(C(=O)CCSC)C1 (stereo unspecified) | 1.34%
33 | N#CC1=C(N)C(C#N)(C#N)[C@H](c2ccsc2)[C@H]2COCC=C12 | 0.548%
34 | COCCCNC(NC(=O)c1ccc(C)cc1)C(Cl)(Cl)Cl (stereo unspecified) | -0.407%
35 | O=C(CC1CCCCC1)Nc1c2c(nn1-c1ccc(F)cc1)CS(=O)(=O)C2 | -1.58%
36 | COc1ccc2[nH]c(C)c(CCN(Cc3cccs3)C(=S)Nc3ccccc3OC)c2c1 | 12.8% (active)
37 | O=C1CCC(C(=O)N2CCN(c3ccccc3Cl)CC2)CN1CC1CCCCC1 (stereo unspecified) | 0.849%
38 | CC(C(=O)O)N1C(=O)c2cccc3cccc1c23 (stereo unspecified) | 3.93%
39 | O=C(Nc1ccc(F)c(Cl)c1)C1CCN(S(=O)(=O)c2cccnc2)CC1 | 0.143%
40 | CCCn1c2ccccc2c2cnn(CC(=O)NCCCN3CCCCC3CC)c(=O)c21 (stereo unspecified) | -1.26%
41 | CC(C)Oc1ccccc1C(=O)NC(CO)C(=O)O (stereo unspecified) | -1.15%
42 | CC(CCc1ccccc1)NCC(O)c1cccc([N+](=O)[O-])c1 (stereo unspecified) | -0.221%
43 | O=C1CCC(Cc2ccccc2)N1 (stereo unspecified) | 1.36%
44 | CN1C(=O)CC(N2CCN(c3ccccn3)CC2)C1=O (stereo unspecified) | -2.59%
45 | O=[N+]([O-])c1cc(S(=O)(=O)Nc2cccc(Cl)c2)ccc1N=Nc1c(O)[nH]c2ccccc12 | 3.07%
46 | CNC[C@@H]1Oc2c(NS(C)(=O)=O)cccc2C(=O)N([C@@H](C)CO)C[C@H]1C | -0.151%

Row | Structure (SMILES) | inhibition
47 | Cc1ccc(CCn2c3c(c4ccccc42)CN(C)CC3)cn1 | 0.129%
48 | CC(C)CNC(=O)C(=O)NCC(c1ccc2c(c1)OCO2)N1CCOCC1 (stereo unspecified) | -1.37%
49 | C(=C\c1ccccc1)/CSc1nnc(-c2cccnc2)n1Cc1ccco1 | 1.26%
50 | O=C(NCc1cccnc1)Nc1cccc(NC(=O)NCc2cccnc2)c1F | -4.12%
51 | Cc1ccc(NS(=O)(=O)c2ccc(F)cc2)nc1 | -0.636%
52 | Oc1ccc2ccc3cccc[n+]3c2c1 | 45.7% (active)
53 | CCOc1c(Nc2cccc(Cl)c2)c(=O)c1=O | 1.65%
54 | COc1ccccc1/C=C/C(=O)OCC(=O)NC1CCCCCC1 | -0.893%
55 | COc1cccc(CNS(=O)(=O)c2ccc3c(c2)N(C(C)=O)CCS3)c1 | 0.635%
56 | CC(C)c1csc(CN2CCC(CO)(Cc3ccccc3)CC2)n1 | 1.24%
57 | O=C(O)CCS(=O)(=O)c1ccc(-c2ccccc2)cc1 | 0.58%
58 | COc1ccnc(Oc2ccccc2)c1-c1ncn[nH]1 | 1.4%
59 | Cc1ccc(C(O)P(=O)(OC(C)C)c2ccc(N(C)C)cc2)cc1 (stereo unspecified) | -1.46%
60 | COC(=O)C1=C(C(=O)OC)[C@@H]2N(C)c3ccccc3[C@@]23C[C@@H](C(=O)OC)N(C(C)=O)C3=N1 | -0.842%
61 | CCc1ccc2c(c1)C1(NN=C(c3ccccc3)S1)C(=O)N2 (stereo unspecified) | 1.69%
62 | CCCCN(C(=O)CCNC(=O)NC12CC3CC(CC(C3)C1)C2)c1c(N)n(CCCC)c(=O)[nH]c1=O | 3.96%
63 | O=C(COC(=O)CCCSc1nc2ccccc2[nH]1)Nc1ccc(Oc2ccccc2)cc1 | -1.64%
64 | CC(CNC(=O)Cn1cnc2c(OCc3ccccc3)ncnc21)c1ccccc1 (stereo unspecified) | -1.84%
65 | CCOc1ccc(CCNC(=O)COC(=O)c2ccc(F)c(S(=O)(=O)N3CCOCC3)c2)cc1OCC | 0.417%
66 | Cc1ccc(C2(c3ccc(C)cc3)NC(=O)N(Cc3c(C)noc3C)C2=O)cc1 | 2.04%
67 | CCc1ccc(Nc2n[n+](-c3ccccc3)c(-c3cccc(Cl)c3Cl)s2)cc1 | 1.25%
68 | COc1ccc(N(C(=O)c2ccc(C)cc2)S(=O)(=O)c2cccs2)cc1 | 0.9%
69 | CC(=O)Nc1ccc(NC(=O)C2CCCN2S(=O)(=O)c2cccc(C(F)(F)F)c2)cc1 (stereo unspecified) | -2.31%

Row | Structure (SMILES) | inhibition
70 | COc1ccc(C(O)(C2CCCCC2)C(CN2CCCC2)c2ccccc2)cc1 (stereo unspecified) | 1.17%
71 | FC(F)(F)c1cc(-c2ccco2)nc(NCc2ccc(Cl)cc2)n1 | -0.748%
72 | COC(=O)C1(C)CC1(c1ccccc1)c1ccccc1 (stereo unspecified) | -0.587%
73 | Cc1noc(C)c1S(=O)(=O)Nc1ccc(C(=O)O)cc1 | -2.83%
74 | Cc1ccc(N)cc1-n1c(C)ccc1C | -4.8%
75 | CC(Sc1nc2cc(Cl)ccc2s1)C(=O)Nc1ccc2c(c1)OCO2 (stereo unspecified) | 1.22%
76 | CCN(C(=O)CSc1cccc[n+]1[O-])c1ccccc1 | 1.75%
77 | COc1ccc(-c2nnc(SC(=O)N3c4ccccc4Sc4ccccc43)o2)cc1 | -0.412%
78 | NS(=O)(=O)c1ccc(NC(=O)COC(=O)C2(c3ccc(F)cc3)CCCC2)cc1 | -2.39%
79 | Cc1ccc2c(CC(=O)NCc3cccs3)coc2c1 | -2.27%
80 | COc1ccc(/C=C(/NC(=O)c2ccco2)C(=O)Nc2ccc(C(C)=O)cc2)cc1 | 0.676%
81 | O=C1NC(=O)C(c2ccc(Cl)cc2)N1 (stereo unspecified) | 0.455%
82 | CCN(CC(=O)Nc1cccc(S(N)(=O)=O)c1)Cc1nc2ccccc2c(=O)[nH]1 | 0.435%
83 | Cc1ccc(S(=O)(=O)N(CC(=O)N/N=C/c2ccc(F)cc2)c2cccc3cccnc23)cc1 | 1.31%
84 | Cc1ccc2c(c1)C1CN(C)CCC1N2S(=O)(=O)c1ccc(Oc2ccc([N+](=O)[O-])cc2)cc1 (stereo unspecified) | 3.72%
85 | CC1CC(NC(=O)/C(C#N)=C/c2ccc[nH]2)CC(C)(C)C1 (stereo unspecified) | -0.655%
86 | CCOC(=O)c1c(NC(=O)CN2C(=O)NC3(CCC(C)CC3)C2=O)sc(C)c1CC (stereo unspecified) | -4.1%
87 | Cc1nn(C)cc1N1C(=O)c2cccc3c(N)ccc(c23)C1=O | 31.9% (active)
88 | O=C(CSc1nnnn1-c1ccc(O)cc1)N1N=C(c2ccc3ccccc3c2)CC1c1ccccc1 (stereo unspecified) | -0.544%
89 | CCn1c(SCC(=O)Nc2sc(C)c(C)c2C#N)nnc1C1CC1 | 2.46%
90 | COc1ccc2c(c1)c(=O)c(C(=O)c1ccc(Cl)cc1)cn2CC(=O)Nc1ccc(F)cc1 | -1.48%
91 | Cc1c(Cl)cccc1NC(=O)CCC(=O)N/N=C/c1ccco1 | 2.71%
